The structures appear in SMILES notation. Calls of active or inactive are those of the source.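 How the source made its calls, unless noted: active means compounds whose cell count with miR-34 switched on is under 0.7 times the count with it off; inactive means the rest.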

A short description of experiment [1]: sensitizers of A549 cells to miR-34 induction, primary screen, imaging, A549 dox-inducible miR-34, nuclei and caspase counts (AID 1347080). The note with it: A549 miR-34 inducible, Hoechst nuclei count, 48 h.
A short description of experiment [2]: survival rescue of mitochondrial mutant cells in low glucose, primary screen, MELAS cybrids, Rieske KO mouse fibroblasts, CellTiter-Glo (AID 1508586;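 active means mean z-score across replicates of 1.96 or higher in either the MELAS or the Rieske mutant cell line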;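 further: z relative to plate mean and SD of compound and empty wells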). For orientation: Cellular ATP, detected with luciferase, serves as a proxy for viable cell number.
[3] abbreviates: stronger effect = lower value, cell number ratio, induced over uninduced.
The mark [4] stands for this setting: measured here: relative caspase fold change +Dox/-Dox.
Where [5] appears, read: measured here: total cells with miR-34 induction, stronger effect = lower value.
[6] abbreviates: measured here: total cells without miR-34 induction.
Setting [7] is: MELAS cybrid survival, CellTiter-Glo 48 h, stronger effect = higher value.
Where [8] appears, read: Rieske KO mouse fibroblast survival, CellTiter-Glo 72 h.
Further: test concentration not given here.

With `COC(=O)NC(C)CNc1nccc(-c2cn(C(C)C)nc2-c2cc(Cl)cc(NS(C)(=O)=O)c2F)n1` (configuration not stated), the fold change in experiment [1] (setting [3]) is 0.982 (inactive); in experiment [1] (setting [4]), 0.272. In addition, the cell count turned out to be 5200 in experiment [1] (setting [5]) and 5290 in experiment [1] (setting [6]). Besides, the figures for the z-score in experiment [2] (setting [7]) and in experiment [2] (setting [8]) were 0.61 (inactive) and 1.4, respectively.
For `CCC1OC(=O)CC(O)C(C)C(O[C@H]2OC(C)C(O[C@H]3C[C@@](C)(O)C(O)C(C)O3)C(N(C)C)C2O)C(CC=O)CC(C)C(=O)C=CC(C)=CC1COC1OC(C)C(O)C(OC)C1OC` (some centres not stated), the values for the fold change in experiment [1] (setting [3]) and in experiment [1] (setting [4]) were 0.9 (inactive) and 0.768, respectively. The cell count in experiment [1] (setting [5]) came to 8760; in experiment [1] (setting [6]), 9740. Moreover, the z-score is -0.254 (inactive) in experiment [2] (setting [7]) and -0.134 in experiment [2] (setting [8]).
As to `CCCC(C)NC(=O)c1ccc(Cl)c(Cl)c1` (configuration not stated), the values for the fold change in experiment [1] (setting [3]) and in experiment [1] (setting [4]) were 0.868 (inactive) and 0.485, respectively. For the same compound, the cell count turned out to be 8950 in experiment [1] (setting [5]) and 10300 in experiment [1] (setting [6]). In addition, the values for the z-score in experiment [2] (setting [7]) and in experiment [2] (setting [8]) were -0.371 (inactive) and 0.701, respectively.
As for `CCC1=CC2CN(C1)Cc1c([nH]c3ccccc13)[C@@](C(=O)OC)(c1cc3c(cc1OC)N(C)[C@@H]1[C@@]34CCN3CC=C[C@@](CC)(C(OC(C)=O)[C@]1(O)C(=O)OC)[C@@H]34)C2` (some centres not stated), the fold change in experiment [1] (setting [3]) was 1.11 (inactive); in experiment [1] (setting [4]) it was 0.608. The cell count in experiment [1] (setting [5]) came to 1810; in experiment [1] (setting [6]), 1620. In addition, the results for the z-score in experiment [2] (setting [7]) and in experiment [2] (setting [8]) were 2.06 (active) and -0.337, respectively.
For the compound `CC(C)C(C(=O)Nc1ccc(C(=O)NO)cc1)c1ccccc1` (configuration not stated), the fold change in experiment [1] (setting [3]) is 0.964 (inactive); in experiment [1] (setting [4]), 0.891. Further, the cell count in experiment [1] (setting [5]) was found to be 1000; in experiment [1] (setting [6]) it was 1040. The results for the z-score in experiment [2] (setting [7]) and in experiment [2] (setting [8]) were 2.39 (active) and 0.0158, respectively.
`O=C(C=Cc1ccc(O)cc1)c1ccc(O)cc1O`: the fold change in experiment [1] (setting [3]) was 0.99 (inactive); in experiment [1] (setting [4]) it was 0.784. The results for the cell count in experiment [1] (setting [5]) and in experiment [1] (setting [6]) were 8890 and 8980, respectively. In addition, the values for the z-score in experiment [2] (setting [7]) and in experiment [2] (setting [8]) were -0.337 (inactive) and 0.414, respectively.
Consider `Cn1c(=O)cc(N2CCCC(N)C2)n(Cc2ccccc2C#N)c1=O` (configuration not stated), for which the fold change in experiment [1] (setting [3]) is 0.958 (inactive); in experiment [1] (setting [4]) it was 0.837. In addition, the results for the cell count in experiment [1] (setting [5]) and in experiment [1] (setting [6]) were 8510 and 8880, respectively. The z-score in experiment [2] (setting [7]) is -0.12 (inactive); in experiment [2] (setting [8]), -0.0809.
Take `NS(=O)(=O)c1ccc(NC(=O)Nc2ccc(F)cc2)cc1`: the results for the fold change in experiment [1] (setting [3]) and in experiment [1] (setting [4]) were 0.971 (inactive) and 0.438, respectively. Besides, the cell count in experiment [1] (setting [5]) was determined as 8130; in experiment [1] (setting [6]), 8360. In addition, the z-score in experiment [2] (setting [7]) is -0.152 (inactive); in experiment [2] (setting [8]), -0.0443.
For `COC1O[C@H]2O[C@@]3(C)CC[C@H]4[C@@H](C)CC[C@@H]([C@H]1C)[C@@]24OO3` (some centres not stated), the fold change in experiment [1] (setting [3]) is 0.86 (inactive); in experiment [1] (setting [4]) it was 1.37. Moreover, the cell count in experiment [1] (setting [5]) came out at 7410; in experiment [1] (setting [6]) it was 8620. Also, the results for the z-score in experiment [2] (setting [7]) and in experiment [2] (setting [8]) were -0.241 (inactive) and 0.578, respectively.
On to `OCc1ccc(OC2OC(CO)C(O)C(O)C2O)cc1` (configuration not stated), for which the fold change is 0.984 (inactive) in experiment [1] (setting [3]) and 0.233 in experiment [1] (setting [4]). Also, the cell count in experiment [1] (setting [5]) was 8280; in experiment [1] (setting [6]), 8420. Besides, the results for the z-score in experiment [2] (setting [7]) and in experiment [2] (setting [8]) were -0.247 (inactive) and -0.122, respectively.
For `COc1ccc(CNCc2cccc3ccccc23)cc1`, the fold change in experiment [1] (setting [3]) is 0.918 (inactive); in experiment [1] (setting [4]), 0.638. The figures for the cell count in experiment [1] (setting [5]) and in experiment [1] (setting [6]) were 8220 and 8960, respectively. The figures for the z-score in experiment [2] (setting [7]) and in experiment [2] (setting [8]) were -0.404 (inactive) and -0.0397, respectively.
Regarding `CC(CCC(=O)O)C1CC[C@H]2[C@@H]3CC(O)[C@@H]4CC(O)CC[C@]4(C)[C@@H]3CC[C@]12C` (some centres not stated), the fold change in experiment [1] (setting [3]) is 0.928 (inactive); in experiment [1] (setting [4]), 0.729. In addition, the cell count in experiment [1] (setting [5]) stood at 9520; in experiment [1] (setting [6]), 10300. The z-score in experiment [2] (setting [7]) is -0.299 (inactive); in experiment [2] (setting [8]), 0.38.
In the case of `CC(O)=C(C#N)C(=O)Nc1ccc(C(F)(F)F)cc1`, the fold change in experiment [1] (setting [3]) was 0.904 (inactive); in experiment [1] (setting [4]), 1.22. In addition, the cell count in experiment [1] (setting [5]) was determined as 7860; in experiment [1] (setting [6]) it was 8690. Further, the figures for the z-score in experiment [2] (setting [7]) and in experiment [2] (setting [8]) were -0.297 (inactive) and -0.28, respectively.
In the case of `CCC(C)CC(C)CCCCCCCCC(=O)NC1CC(O)C(NCCN)NC(=O)[C@@H]2C(O)CCN2C(=O)[C@@H](C(O)CCN)NC(=O)[C@H](C(O)C(O)c2ccc(O)cc2)NC(=O)[C@@H]2CC(O)CN2C(=O)[C@H](C(C)O)NC1=O` (some centres not stated), the fold change was 0.95 (inactive) in experiment [1] (setting [3]) and 0.316 in experiment [1] (setting [4]). Besides, the values for the cell count in experiment [1] (setting [5]) and in experiment [1] (setting [6]) were 7980 and 8400, respectively. For the same compound, the values for the z-score in experiment [2] (setting [7]) and in experiment [2] (setting [8]) were -0.141 (inactive) and 0.0344, respectively.
Take `Cc1[nH]c(C=C2C(=O)Nc3ccc(S(=O)(=O)Cc4c(Cl)cccc4Cl)cc32)c(C)c1C(=O)N1CCCC1CN1CCCC1` (configuration not stated): the results for the fold change in experiment [1] (setting [3]) and in experiment [1] (setting [4]) were 0.833 (inactive) and 1.46, respectively. Moreover, the cell count in experiment [1] (setting [5]) was 4270; in experiment [1] (setting [6]), 5130. The z-score is -0.699 (inactive) in experiment [2] (setting [7]) and 0.101 in experiment [2] (setting [8]).
In the case of `CC(C)(C)NC(=O)C1CC[C@H]2[C@@H]3CC[C@H]4NC(=O)C=C[C@]4(C)[C@@H]3CC[C@]12C` (some centres not stated), the fold change was 1.03 (inactive) in experiment [1] (setting [3]) and 1.3 in experiment [1] (setting [4]). In addition, the cell count in experiment [1] (setting [5]) is 8400; in experiment [1] (setting [6]) it was 8170. The values for the z-score in experiment [2] (setting [7]) and in experiment [2] (setting [8]) were -0.417 (inactive) and 0.72, respectively.
In the case of `CCNC(=O)Nc1ccc(-c2nc3c(c(N4CCOCC4C)n2)CCN(C2COC2)C3)cc1` (configuration not stated), the fold change is 0.905 (inactive) in experiment [1] (setting [3]) and 0.555 in experiment [1] (setting [4]). The cell count is 2790 in experiment [1] (setting [5]) and 3080 in experiment [1] (setting [6]). Further, the values for the z-score in experiment [2] (setting [7]) and in experiment [2] (setting [8]) were 2.89 (active) and -0.834, respectively.
